# Test results as given in PubChem BioAssay (EPA / NIEHS).
# Results filed as inconclusive are left out. The source made the active and inactive calls. How the source made its calls, unless noted: active means hit-call score of the fitted dose curve at least 0.9, where 1 is the maximum; inconclusive means response in the unintended direction; inactive means score below 0.9.
# How the values were obtained:
# [1] = target: Transcription factor E2F1 (Homo sapiens) (UniProt Q01094); test: ATG_E2F_CIS: Attagene CIS-FACTORIAL HepG2 Assay for human E2F Transcription Factor 1 (AID 2282935; active means hit-call score of the fitted dose curve at least 0.9, where 1 is the maximum; inactive means score below 0.9); conditions: HepG2 Attagene cis-reporter, E2F reporter RNA transcripts; actives raise or lower the signal
# Sequence of Transcription factor E2F1 (Homo sapiens) (Q01094 whole entry, looked up): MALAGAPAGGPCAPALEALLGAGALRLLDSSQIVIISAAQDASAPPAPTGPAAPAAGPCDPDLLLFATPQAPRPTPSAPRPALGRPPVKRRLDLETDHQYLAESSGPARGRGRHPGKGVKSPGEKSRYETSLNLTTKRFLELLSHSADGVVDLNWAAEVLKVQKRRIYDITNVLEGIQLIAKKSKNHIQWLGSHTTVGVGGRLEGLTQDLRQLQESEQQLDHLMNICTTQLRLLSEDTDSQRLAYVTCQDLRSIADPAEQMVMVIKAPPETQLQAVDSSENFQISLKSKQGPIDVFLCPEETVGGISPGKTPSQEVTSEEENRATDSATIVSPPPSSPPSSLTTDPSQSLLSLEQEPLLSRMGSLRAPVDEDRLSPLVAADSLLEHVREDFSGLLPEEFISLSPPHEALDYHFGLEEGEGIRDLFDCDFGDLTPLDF
# Outline: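 Gain or loss of reporter transcript, fitted against DMSO, reflects E2F1-driven transcription. Transiently transfected HepG2 dosed 24 h before RNA isolation. Quantified by fluorescent RT-PCR products separated by capillary electrophoresis.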
# [2] = ATG_PBREM_CIS: Attagene CIS-FACTORIAL HepG2 Assay for human Phenobarbital-responsive Enhancer Module (PBREM) (AID 2282955; active means hit-call score of the fitted dose curve at least 0.9, where 1 is the maximum; inactive means score below 0.9); conditions: HepG2 PBREM cis-reporter, Attagene multiplexed transcription; actives raise or lower the signal
# Outline: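 HepG2 cells transiently transfected with multiple cis-regulated reporter units measure endogenous transcription factor activity; 24 h compound exposure. Reporter mRNA quantified by RT-PCR, fluorescent labelling, HpaI digestion and capillary electrophoresis; bidirectional fit versus DMSO.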
# [3] = ATG_NF_kB_CIS: Attagene CIS-FACTORIAL HepG2 Assay for human Nuclear Factor Kappa B (NF-kB) (AID 2282991; active means hit-call score of the fitted dose curve at least 0.9, where 1 is the maximum; inactive means score below 0.9); conditions: HepG2 Attagene cis-factorial NF-kB reporter mRNA; actives raise or lower the signal
# Outline: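 HepG2 cells transfected with cis-promoter-driven reporter units, so endogenous transcription factor activity is measured. Reporter mRNA quantified 24 h after dosing by RT-PCR and capillary electrophoresis, with bidirectional fitting against DMSO.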
# [4] = ACEA_ER_AUC_viability: ACEA Biosciences xCELLigence Real-Time Cell Analysis on Estrogen Receptor Agonism for Viability (AID 2283782);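 further: hit means loss of impedance signal meaning reduced cell growth or viability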
# Outline: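 Viability endpoint: reduced impedance area under the curve relative to DMSO, recorded by real-time electrode sensing over ~80 h of continuous exposure. Duplicate plates of T47D in hormone-depleted medium; eight concentrations, 1:4 dilutions, 100 uM maximum.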
# [5] = CCTE_Harrill_HTTr_CellCount_MCF7: CCTE's Cell Proliferation Assessment for the High-Throughput Transcriptomics (HTTr) Platform, Harrill Lab (AID 2284012);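 further: cells exposed to compound for six hours; intended direction is loss of nuclei count meaning fewer cells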
# Outline: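 Cell count from high-content imaging of Hoechst-labeled nuclei serves as viability/growth readout. Chemicals were applied to MCF-7 cells in eight concentrations for six hours, with fitting in both directions relative to DMSO.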
# [6] = ATG_M_06_TRANS: Attagene TRANS-FACTORIAL HepG2 Assay for M06 Transcription Factor (Internal Marker) (AID 2282983); conditions: HepG2 Attagene TRANS M06 internal marker reporter;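 further: reporter transcript level by RT-PCR then capillary electrophoresis fluorescence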
# Outline: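 mRNA levels of a reporter transcript, quantified as FAM fluorescence on capillary electrophoresis, served as readout. HepG2 cells expressing exogenous GAL4-chimera reporter constructs were exposed for 24 h. Gain of signal over DMSO was evaluated.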
# [7] = target: human RAR-related Orphan Receptor beta (RORb), RORB (gene 6096) (UniProt Q92753); test: ATG_RORb_TRANS: Attagene TRANS-FACTORIAL HepG2 Assay for human RAR-related Orphan Receptor beta (RORb) (AID 2283010)
# Sequence of human RAR-related Orphan Receptor beta (RORb), RORB (gene 6096) (Q92753 whole entry, looked up, the tested form may be a part): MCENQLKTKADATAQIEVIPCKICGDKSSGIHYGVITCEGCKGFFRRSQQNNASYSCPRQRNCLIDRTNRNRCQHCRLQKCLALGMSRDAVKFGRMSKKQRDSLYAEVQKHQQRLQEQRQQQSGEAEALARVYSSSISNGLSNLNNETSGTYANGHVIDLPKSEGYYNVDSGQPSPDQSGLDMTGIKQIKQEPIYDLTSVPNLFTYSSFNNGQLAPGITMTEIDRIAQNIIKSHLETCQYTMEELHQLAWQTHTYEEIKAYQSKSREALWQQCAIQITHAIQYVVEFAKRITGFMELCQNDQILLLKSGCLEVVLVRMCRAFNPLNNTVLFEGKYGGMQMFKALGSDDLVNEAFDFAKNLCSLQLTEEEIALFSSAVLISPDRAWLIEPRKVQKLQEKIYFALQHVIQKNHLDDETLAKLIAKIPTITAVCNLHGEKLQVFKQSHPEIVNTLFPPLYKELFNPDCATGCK
# Outline: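 Read-out is reporter mRNA induction, quantified by RT-PCR with fluorescent capillary electrophoresis, 24 h post-dose in transiently transfected HepG2 expressing exogenous NR-Gal4 chimera. Activity fitted upward versus DMSO.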
# [8] = CCTE_Shafer_MEA_acute_per_network_burst_electrodes_number_mean: CCTE's Neural Acute Assay for Mean Number of Electrodes in a Network Burst, Shafer Lab (AID 2284021; active means hit-call score of the fitted dose curve at least 0.9, where 1 is the maximum; inactive means score below 0.9;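 further: curves fitted for decreases only so hits reduce electrodes per burst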)
# Outline: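 Rat primary cortical neurons on 48-well MEAs, DIV 13 or 15, were treated at 0.03-40 uM. Spikes were detected at 8x rms noise and recorded at 37 C. The mean electrodes per network burst in a 40 min exposure recording was expressed as percent change from a 40 min baseline.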
# [9] = CCTE_Shafer_MEA_acute_network_burst_percentage: CCTE's Neural Acute Assay for Percentage of Network Bursts, Shafer Lab (AID 2284022; active means hit-call score of the fitted dose curve at least 0.9, where 1 is the maximum; inactive means score below 0.9;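 further: curves fitted for loss so actives lower network burst percentage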)
# Outline: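 Rat primary cortical neuron networks on 48-well MEA plates, DIV 13 or 15, treated acutely with compound (0.03-40 uM, at least three wells). Percent of spikes within network bursts compared between 40-min recordings before and during exposure at 37 C, expressed as percent change.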
# [10] = CCTE_Shafer_MEA_acute_cross_correlation_area: CCTE's Neural Acute Assay for Area of Cross Correlation, Shafer Lab (AID 2284024; active means hit-call score of the fitted dose curve at least 0.9, where 1 is the maximum; inactive means score below 0.9;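 further: curves fitted for loss of cross-correlation area so actives lower synchrony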)
# Outline: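 Rat primary cortical neurons on 48-well MEA, DIV 13 or 15; compounds 0.03-40 uM. Baseline and post-exposure 40 min recordings at 37 C; percent change in area under pooled inter-electrode cross-correlation near zero lag, relative to DMSO.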
# [11] = CCTE_Shafer_MEA_acute_cross_correlation_HWHM: CCTE's Neural Acute Assay for Cross Correlation at Half Width at Half Maximum, Shafer Lab (AID 2284026; active means hit-call score of the fitted dose curve at least 0.9, where 1 is the maximum; inactive means score below 0.9;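 further: percent change per well from pre-dose baseline in spike cross-correlogram half width; hits are a decrease in cross-correlogram half width relative to DMSO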;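 on outcome: spontaneous network firing of rat primary cortical neurons on multiwell microelectrode arrays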)
# Outline: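 Rat primary cortical neurons on 48-well MEA plates; 40-min baseline and 40-min post-exposure recordings at 37 C on DIV 13 or 15, compounds 0.03-40 uM. Spikes detected at 8x rms noise; percent change in cross-correlogram HWHM per well vs baseline.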
# [12] = CCTE_Shafer_MEA_acute_AB: CCTE's Alamar Blue Assay for Cytotoxicity in the Neural Acute Assay, Shafer Lab (AID 2284069);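 further: active compounds lower the viability signal compared with DMSO wells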
# Outline: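 Primary rat cortical neurons on MEA plates, exposed acutely after baseline recording on day 13 or 15 post-plating. Viability by CellTiter Blue resazurin reduction (1:6 reagent dilution), fluorescence 544/590 nm; loss of signal versus DMSO.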
# [13] = CCTE_Shafer_MEA_acute_LDH: CCTE's Lactate Dehydrogenase Assay for Cytotoxicity in the Neural Acute Assay, Shafer Lab (AID 2284086);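 further: active means LDH release rises above DMSO vehicle level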
# Outline: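 LDH released during 40 min compound exposure of primary rat cortical cultures, quantified by absorbance at 490 nm in collected medium. Fitting direction positive versus DMSO vehicle.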
# [14] = target: Hepatocyte nuclear factor 4-alpha (Homo sapiens) (UniProt P41235); test: ATG_HNF4a_TRANS: Attagene TRANS-FACTORIAL HepG2 Assay for human Hepatocyte Nuclear Factor 4 alpha (HNF4a) (AID 2282982); conditions: HepG2 HNF4a transactivation reporter, mRNA readout
# Sequence of Hepatocyte nuclear factor 4-alpha (Homo sapiens) (P41235 whole entry, looked up, the tested form may be a part): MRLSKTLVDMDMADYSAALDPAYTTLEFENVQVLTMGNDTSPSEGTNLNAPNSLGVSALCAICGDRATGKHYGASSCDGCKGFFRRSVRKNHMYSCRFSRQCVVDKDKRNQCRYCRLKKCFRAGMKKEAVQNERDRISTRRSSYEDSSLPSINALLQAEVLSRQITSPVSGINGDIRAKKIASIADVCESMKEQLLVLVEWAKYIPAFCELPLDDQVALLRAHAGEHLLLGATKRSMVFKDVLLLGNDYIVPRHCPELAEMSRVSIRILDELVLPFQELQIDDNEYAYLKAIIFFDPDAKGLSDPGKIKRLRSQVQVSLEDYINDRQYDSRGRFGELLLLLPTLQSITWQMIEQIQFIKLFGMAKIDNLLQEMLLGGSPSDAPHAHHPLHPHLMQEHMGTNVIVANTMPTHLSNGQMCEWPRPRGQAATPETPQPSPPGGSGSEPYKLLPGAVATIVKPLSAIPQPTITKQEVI
# Outline: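 Activity of an exogenous HNF4a–Gal4 fusion scored as induced GAL4-UAS reporter transcripts after 24 h chemical exposure of transfected human HepG2 cells. Read-out via RT-PCR with 6-FAM labelling and capillary electrophoresis; rise over DMSO baseline.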
# [15] = target: human Peroxisome Proliferator-activated Receptor delta (PPARd), PPARD (gene 5467) (UniProt Q03181); test: ATG_PPARd_TRANS: Attagene TRANS-FACTORIAL HepG2 Assay for human Peroxisome Proliferator-activated Receptor delta (PPARd) (AID 2283002)
# Sequence of human Peroxisome Proliferator-activated Receptor delta (PPARd), PPARD (gene 5467) (Q03181 whole entry, looked up, the tested form may be a part): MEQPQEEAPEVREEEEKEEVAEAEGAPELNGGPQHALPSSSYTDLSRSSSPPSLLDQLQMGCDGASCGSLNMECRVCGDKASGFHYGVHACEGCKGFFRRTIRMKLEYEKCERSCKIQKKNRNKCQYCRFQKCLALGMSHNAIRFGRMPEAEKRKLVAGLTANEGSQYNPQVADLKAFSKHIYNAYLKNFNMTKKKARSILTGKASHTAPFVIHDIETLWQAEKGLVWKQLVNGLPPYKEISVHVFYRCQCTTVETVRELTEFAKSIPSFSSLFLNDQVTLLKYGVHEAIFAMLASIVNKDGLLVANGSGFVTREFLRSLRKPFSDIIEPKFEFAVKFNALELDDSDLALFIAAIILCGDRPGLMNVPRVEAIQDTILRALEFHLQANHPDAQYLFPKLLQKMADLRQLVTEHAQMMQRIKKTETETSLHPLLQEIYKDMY
# Outline: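 Transient HepG2 transfection (multiple GAL4-UAS RTUs, chimeric receptor-Gal4); 24 h dosing; total RNA → oligo(dT) RT → PCR → 6-FAM primer extension → HpaI cut → CE. Positive direction vs DMSO.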
# [16] = target: human Peroxisome Proliferator-activated Receptor alpha (PPARa), PPARA (gene 5465) (UniProt Q07869); test: ATG_PPARa_TRANS: Attagene TRANS-FACTORIAL HepG2 Assay for human Peroxisome Proliferator-activated Receptor alpha (PPARa) (AID 2283001)
# Sequence of human Peroxisome Proliferator-activated Receptor alpha (PPARa), PPARA (gene 5465) (Q07869 whole entry, looked up, the tested form may be a part): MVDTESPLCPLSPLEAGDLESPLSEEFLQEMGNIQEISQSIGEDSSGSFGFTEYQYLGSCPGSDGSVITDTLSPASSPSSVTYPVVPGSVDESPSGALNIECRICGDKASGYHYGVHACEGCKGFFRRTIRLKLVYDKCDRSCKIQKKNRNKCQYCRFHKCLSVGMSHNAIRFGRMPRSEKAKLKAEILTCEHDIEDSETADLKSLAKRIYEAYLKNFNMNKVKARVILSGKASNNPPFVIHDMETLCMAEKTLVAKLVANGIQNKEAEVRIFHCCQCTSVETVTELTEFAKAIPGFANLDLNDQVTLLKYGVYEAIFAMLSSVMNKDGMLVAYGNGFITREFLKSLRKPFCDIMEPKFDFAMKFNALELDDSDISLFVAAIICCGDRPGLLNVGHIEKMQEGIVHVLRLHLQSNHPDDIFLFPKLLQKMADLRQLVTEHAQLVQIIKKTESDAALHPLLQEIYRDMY
# Outline: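 Reporter transcripts quantified by RT-PCR plus capillary electrophoresis after 24 h treatment, fitted upward relative to DMSO. Cells: human HepG2 transiently carrying multiple GAL4-UAS reporter units driven by NR-Gal4 chimeras.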
structure (smiles),measurement,setting,value
CCCCCCCCCCCCCC,outcome,[1],inactive
same,outcome,[2],inactive
same,outcome,[3],inactive
same,outcome,[4],inactive
same,outcome,[5],inactive
CCC(C)NC(N)=O (configuration not stated),outcome,[1],inactive
same,outcome,[2],inactive
same,outcome,[6],inactive
same,outcome,[3],inactive
same,outcome,[7],inactive
same,AC50,[4],50 µM (active)
CC(C)C1OCCN1CCOC(=O)NCCCCCCNC(=O)OCCN1CCOC1C(C)C (configuration not stated),outcome,[8],inactive
same,outcome,[9],inactive
same,outcome,[10],inactive
same,outcome,[11],inactive
same,outcome,[12],inactive
same,outcome,[13],inactive
COC(=O)c1ccccc1,outcome,[14],inactive
same,outcome,[6],inactive
same,outcome,[15],inactive
same,outcome,[7],inactive
CCCCCCCCCCC1CO1 (configuration not stated),outcome,[1],inactive
same,outcome,[2],inactive
same,outcome,[3],inactive
same,outcome,[16],inactive
same,outcome,[15],inactive
same,AC50,[4],32.9 µM (active)
Oc1ccc2c(c1)Cc1ccccc1-2,outcome,[5],inactive
COc1ccc(COC=O)cc1,outcome,[4],inactive
CNCCC(Oc1ccc(C(F)(F)F)cc1)c1ccccc1 (configuration not stated),outcome,[5],inactive
same,outcome,[8],inactive
same,outcome,[9],inactive
same,outcome,[10],inactive
same,AC50,[11],7.68 µM (active)
same,outcome,[12],inactive
same,outcome,[13],inactive
CC(COc1ccccc1)N(CCCl)Cc1ccccc1 (configuration not stated),AC50,[4],88.7 µM (active)
